The labels stand for the following.
B1: d8r1_design_ppi_323_dldesign_0_cycle1_af2pred (protein)
chain: SALEEAKRAIAEARELAAEAKARGPAAAPAAAIAANAIAGAELLVELGSYEAATAVARAGIRVARAYLAAV
B2: d8r1_design_ppi_1136_dldesign_0_cycle1_af2pred (protein)
chain: AAEKEARDLAAADNAIALVKKMLEAGVSPENALATAEAAAALLSPAARARLLAAARAIVAAHEAAKAAAAA
B3: d8r1_design_ppi_400_dldesign_0_cycle0_af2pred (protein)
chain: SAELAAIKAAAENARAGAILLAKESKAETALKFNEAAKERLLKLAAATADAKAAKAVVEEEAKKAEEEIKKIGEE
B4: d8r1_design_ppi_1265_dldesign_0_cycle0_af2pred (protein)
chain: SETEEGAKALIRAAANAAKYLAKKYGELAKKLAELVKKALEAGPEEAVKYLEEAAALAKEAGQKTGGTKAFAALQATLKKAAELKKK
B5: d8r1_design_ppi_592_dldesign_0_cycle1_af2pred (protein)
chain: GDAEDAVRAAENALKSAENYLAKADTLEQAQKAINAAKGAREFIKYAAKLGADPATVAALEKKANAVEEAAKAKAKALA
B6: d8r1_design_ppi_412_dldesign_0_cycle1_af2pred (protein)
chain: AKAAQLRATSDLYALAYIAEKKVGKALADKLRAAAASGDPAAMLAAAEEAAKAIGEIGKRLYERLVAALA
B7: d8r1_design_ppi_700_dldesign_0_cycle0_af2pred (protein)
chain: SENKAKMEEHLAKAKEALLKGDPAAAPLAEAMAKAAKEEGPAALMAAAAAAYAAVVAADPSAAPLASQALAHAAKAAIYLGDS
B8: d8r1_design_ppi_1038_dldesign_0_cycle1_af2pred (protein)
chain: SDKRLAKNTAEAILRRTKELAKKAAAATAEEAKALAAIAEKGAKSAEAVAKKSGDEETKKLAKEAKEAAKKAKE
B9: d8r1_design_ppi_416_dldesign_0_cycle0_af2pred (protein)
chain: SEEAARILAETLGTISAQTAAAKAAAAAGDVEAARAAAAAARAAAEEGAKRLEELGNKSGAEALRSIGAATAAHIKALAAKAAA
B10: d8r1_design_ppi_897_dldesign_0_cycle1_af2pred (protein)
chain: NPEAKDAALVKIGEGASYVAAASGDTAVARTVFTTSYTGVQEGNLEAAAAAAVATVAAAVDAATAARVAALAAAAVAAYKA
B11: d8r1_design_ppi_996_dldesign_0_cycle1_af2pred (protein)
chain: SASDIKAAQKAAAAVLRVAAERFPEVAAVAEPAAETAYNGDAETAIKAILEAAEAIRAAAARLPGGAELRAYADALENIAALLKRLAA
B12: d8r1_design_ppi_1339_dldesign_0_cycle0_af2pred (protein)
chain: DEAWLAEIKALVSAAVAAAREGDVAALAAAQAAAAALAAAAPASVKPAAANATAGIATLLELTKERLEEKA
B13: d8r1_design_ppi_508_dldesign_0_cycle1_af2pred (protein)
chain: AGKEALAKAIAEVKELVTAAMLANQKSREEGIKTAKEQAEKAKKLAEEAKASPLAAEIVKVLQSGRDFLEKLAEMLKES
B14: d8r1_design_ppi_674_dldesign_0_cycle1_af2pred (protein)
chain: SEEKINQAWIDTSKASELILAGEELSVTDPEKGAALIEKGRALAEEAAKAVPSKAEAILSTAEKTLEVAKARAAEVAA
B15: d8r1_design_ppi_419_dldesign_0_cycle1_af2pred (protein)
chain: SALEEKAKEAIEKMEKAAEELKKAAAELKKLDPEAGAAAEAALEAHLAILELAKKFSTKVTLNVAEAMTRGLERALKEAKARIAALK
B16: d8r1_design_ppi_266_dldesign_0_cycle0_af2pred (protein)
chain: SKVEEAKERFEKVVEEAEKKVKEALAKAKTAEEALKASIEAIKEAASEIAKIYSEVGEEVADLAVEALARLSALTAEAKAAAAKKAAA
B17: d8r1_design_ppi_700_dldesign_0_cycle1_af2pred (protein)
chain: EETKKKRDEYVKKAGEALLKADPTLTAQAAAIKDAAYNAGPAALMAAMAAAYKAAVAANPANAPYAAEAVNYAAKAAIYAKEA
B18: d8r1_design_ppi_753_dldesign_0_cycle1_af2pred (protein)
chain: NAAAKAALAAAKAAVEGASLLVEVAEKEGSKGMLEAAKRVAEEAIAAAEKAAKLGATEEAAKLKAQAKEVKKRAEKLE
B19: d8r1_design_ppi_1381_dldesign_0_cycle1_af2pred (protein)
chain: AAARQELVDRALAALDAARAASPEEAVAIAPKAYGLAVMVGEDPRVQAALEAAAAANPAAAPILNEALALARATAAAQAAARAAA

The experiment deals with PDL1, Q9NZQ7.
PDL1, Q9NZQ7, sequence (Q9NZQ7 whole entry): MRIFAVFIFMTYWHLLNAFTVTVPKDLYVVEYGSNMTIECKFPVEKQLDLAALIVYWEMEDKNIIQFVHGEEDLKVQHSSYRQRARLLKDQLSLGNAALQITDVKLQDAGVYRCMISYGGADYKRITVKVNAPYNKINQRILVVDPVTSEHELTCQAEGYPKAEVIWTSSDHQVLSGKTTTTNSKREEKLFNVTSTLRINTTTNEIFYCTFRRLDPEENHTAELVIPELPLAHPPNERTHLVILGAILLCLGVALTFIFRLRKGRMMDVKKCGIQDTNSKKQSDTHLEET
Turning to B1, the “binding in a display sort” value is “not found (inactive)”.

With B2, the “binding in a display sort” value is “not found (inactive)”.

For B3, the “binding in a display sort” value was “not found (inactive)”.

On to B4, for which the “binding in a display sort” value is “not found (inactive)”.

As for B5, the “binding in a display sort” value was “not found (inactive)”.

As for B6, the “binding in a display sort” value was “not found (inactive)”.

For the molecule B7, the “binding in a display sort” value was “not found (inactive)”.

For B8, the “binding in a display sort” value was “not found (inactive)”.

For the molecule B9, the “binding in a display sort” value was “binds (active)”.

With B10, the “binding in a display sort” value is “not found (inactive)”.

As to B11, the “binding in a display sort” value was “not found (inactive)”.

Take B12: the “binding in a display sort” value is “not found (inactive)”.

For the molecule B13, the “binding in a display sort” value is “not found (inactive)”.

For the molecule B14, the “binding in a display sort” value is “not found (inactive)”.

With B15, the “binding in a display sort” value was “not found (inactive)”.

B16: the “binding in a display sort” value is “not found (inactive)”.

As for B17, the “binding in a display sort” value was “not found (inactive)”.

As for B18, the “binding in a display sort” value is “not found (inactive)”.

B19: the “binding in a display sort” value is “not found (inactive)”.

The values above are taken from paper PMC13494018.
